# Experimental data as given in the supplement of paper PMC6555819.
# Experiments:
# Test in all cases: PBM binding z-score (relative to random genomic background probes); higher = stronger binding; sequences stand for … in GC…GCGATTGACAGCGTAGAATGAAGG
# [1] = system: RARb homodimer (NR concentration 270 nM)
# Outline: (§1)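 Scanned fluorescence from custom Agilent 4×180K protein-binding microarrays was regression-normalized. Binding z-scores use random background probes as reference. Ligand-free nuclear receptor dimers were incubated on the arrays for 1 h and detected with antibodies against each partner (one per run).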
# [2] = system: RARg:RXRa (NR concentration 270 nM, RXRa partner concentration 90 nM)
# Outline: as §1
# [3] = system: RARg homodimer (NR concentration 270 nM)
# Outline: as §1
# [4] = system: RXRa DBDmut IVT, anti-RXR (DBD mutation: RXRa K156A/R161A, NR concentration 90 nM)
# Outline: as §1
# [5] = system: RXRa homodimer (NR concentration 180 nM)
# Outline: as §1
# [6] = system: THRa:RXRa (NR concentration 90 nM, RXRa partner concentration 90 nM)
# Outline: as §1
# [7] = system: THRa homodimer (NR concentration 90 nM)
# Outline: as §1
# [8] = system: VDR homodimer (NR concentration 270 nM)
# Outline: as §1
Sequence,PBM binding z-score [1],PBM binding z-score [2],PBM binding z-score [3],PBM binding z-score [4],PBM binding z-score [5],PBM binding z-score [6],PBM binding z-score [7],PBM binding z-score [8]
TCATATCGGTAAACAGGTGAAAGTCCGTAAGTTA,0.664,0.475,0.211,1.26,0.834,0.552,0.248,0.533
CCTCGGAGGACAACAGGAGTTCAGAGCTGCCAGA,1.91,1.7,1.9,0.979,0.335,1.17,-0.102,2.95
TGAATGAGGTTAAAAGATCAGGGAACGTTGCAAA,0.578,2.56,1.18,0.605,2.79,1.83,-0.00624,0.327
TGAATGTGGTTAAAGATCAGGGAACGTGGCGTCG,-0.107,0.0115,-0.196,-0.526,0.126,-0.141,-0.0512,-0.00679
CGTCCAAGGTCAAAGGTCAGTGAGGAGATGACGG,5.41,8.78,8.47,3.92,10.4,4.81,2.98,4.41
ATCGAAAGGTCGAAGGTGAGTATACCCACCCGAA,2.51,4.29,3.81,0.771,5.16,2.27,-0.0349,0.804
AATACAGGGTCAGCGTAGGCCAGAGTACGCACAG,3.36,4.93,4.67,1.69,4.84,3.98,0.9,1.65
TCTAGTTGGTCTCGGAGGTCACACACGACGGGTA,4.01,3.75,3.47,1.15,4.16,3.65,2.74,2.48
TCAGACAGGTGAAGGTAACTCAGGTACGCAGTCG,1,0.581,0.551,1.37,0.995,1.48,0.516,0.357
CAAACTACGTCAAGAGGTCAAAGTCCGCTTCCCG,4.32,5.45,4.73,2.5,6.72,3.72,1.78,4.48
TCATATAGGTAAAAGGTGAAACTCGGTGTGGTAA,2.15,2.48,1.17,1.9,3.81,2.16,0.677,0.686
GCGACTGGGGCATCAGCAGGTTACCCTAACTTAA,0.901,0.748,0.106,-0.65,0.381,1.29,0.628,-0.558
CGTCCAAGGTCAAATGTCAGTGAAGAGATGACGG,4.41,6.58,7.15,3.82,6.77,4,2.21,2.75
GCAGACAGCTGAAACGCAGGTAACTCAGGGTGGC,-0.98,-0.584,-0.685,-0.772,-0.453,0.284,-0.483,-1.05
CCTAGCAGGCCAGGGACACTCAAGCATTTCGCTT,0.112,-0.238,-0.144,-0.269,-0.377,0.512,0.193,-0.34
CTCGGAAGGTCGTGCTCAGGTGAGTATACCAAAC,1.95,3.34,2.31,1.18,2.37,3.59,1.15,0.743
CGTCAAAGTTCAACTAAGGTAACGTAAAGCACGC,4.51,5.92,6.41,4.68,5.28,5.33,1.93,3.26
CCTATTAGTTGACCATAAGGGCGACCGAAGCTCG,1.12,0.591,0.438,0.516,0.491,0.798,0.626,0.694
TCTATTAGTTGAAGGGCAATCGACGAGTCCGTTT,0.87,0.355,0.467,1.61,0.559,0.0989,-0.0938,1.42

Sequence,PBM binding z-score [1],PBM binding z-score [2],PBM binding z-score [3],PBM binding z-score [4],PBM binding z-score [5],PBM binding z-score [6],PBM binding z-score [7],PBM binding z-score [8]
GCAGACAGGTGAAACGCAGGTAACTAAGGGTGGC,0.042,0.719,0.208,-0.64,0.593,1.15,-0.719,-0.867
CCTGCTAGGTCATGGTCACCTAATCTACAGTATG,3.43,4.1,4.93,1.77,3.5,3.13,1.78,0.622
CCTTACGGGTCACTCACAGGTTATAGCATTTGGA,3.65,5.9,4.5,2.04,4.75,3.07,0.529,1.28
TCTTGTAGATCAAAGGTTAAGAAAGCCGAAGCCT,1.36,1.68,0.776,0.652,3.27,1.27,-0.357,-0.0957
TCTCGGAGAACACGAAGGTCAGAGCTTTCCAGAG,2.86,1.7,1.58,0.25,1.61,1.18,-0.552,-0.097
CGAACTAGGTCATTGACATGACAGTGAATAGTAA,2.55,3.68,4.2,2.17,2.84,2.68,0.792,1.36
TCTAGTTGGTCAAAGGTCACACTCTCGAAATGCG,5.1,6.72,5.71,1.96,7.91,4.01,2.1,2.53
CCTACTGGGCCAAAGGTCATCGATTCCAATGCTC,4.9,6.09,5.38,0.987,7.08,3.65,0.966,2.04
ATATGTAGGTTAGCTGGGGTCGTTCAGACTAGGC,1.8,1.66,1.15,1.08,2.37,4.63,1.18,2.29
GCTCGGAGGACAAGGTCAGACCTTTGTCCGTAGA,3.1,3.68,3.51,0.424,3.12,2.94,1.47,0.924
ATATGTAAGTTAAGGGTCATTCAGGTTGGTTCGC,3.8,3.97,3.2,2.13,4.89,3.5,1.55,4.67
ATCCCTAGGTAAGACTCAGTTCAGTGAAGAACGC,0.754,-0.0118,-0.0617,0.567,0.0289,0.832,1,1.07
GATACAGGGCCAGCTAGAGGCCAGAGTATGGAAA,0.561,0.806,0.594,-1.03,-0.349,-0.394,-0.861,-0.246
TCTGCTAGGTCAACGATGGTCAGCTGATCTGCTA,3.36,4,4.88,0.835,2.52,2.99,0.473,-0.511
TCTTGTAGATCAAAGGTTAAGCAAGCCGAAGCCT,1.9,1.98,0.759,0.824,3.56,1.51,-0.503,-0.138
GCGACTGGGGCATCAGCAGGTAACCATAACTTAA,0.543,0.292,0.296,0.0904,0.119,0.856,0.168,-0.668
GATACAGGGTCAAGGCCAAAGTACGCGTATTGAT,3.82,5.66,5.29,2.45,6.07,3.76,1.43,2.52
ACAGACAGGTGAGGGAAGGTAACTCAGCTGGACG,0.595,0.445,0.526,-0.769,0.426,2.31,-0.12,-0.764
CCTAGCAGGCCGATCTGGGTCACTCAAGGCTTGA,1.59,0.546,0.594,-0.129,0.768,2.97,0.256,-0.162

Sequence,PBM binding z-score [1],PBM binding z-score [2],PBM binding z-score [3],PBM binding z-score [4],PBM binding z-score [5],PBM binding z-score [6],PBM binding z-score [7],PBM binding z-score [8]
ATATGTAGGGTAAGGGTCATTCAGGTTGGTTCGC,4.19,4.59,3.27,2.16,5.38,3.68,2.68,5.02
CTCAAAAGGTCGGTTGAGGTGAGTATACGGATAA,2.58,2.78,2.85,0.765,2.66,5.22,1.15,0.384
AGAATGAGGTTATACGTAGATCAGGTAAGAAAGT,1.16,1.68,1.19,1.81,2.31,2.39,1.01,0.844
CCTACTGGGCCAGCAGGTCATTGATATCAACGTT,2.26,2.03,1.62,-0.531,1.6,1.86,0.347,0.812
ATCTGTAGGTTAGCTGGGGTCATTCAGACTAGGC,3.81,4.01,3.04,1.83,5.13,5.16,3.21,5.38
CCTTACGGGTCAAGGTTAGAGCACGGGTGGTACG,3.19,4.77,4.65,-0.0809,4.97,2.94,0.656,1.05
ATCTCCAGGTAACAAGTTCAGTGAAAGAGAGGAC,2.16,1.92,1.39,0.944,1.12,1.96,1.49,3.33
ACAGACAGGTGATGAAGGAAACTCAGGCTATCAT,0.24,0.168,0.36,-0.0618,0.38,0.154,0.0695,-0.33
GCAGACAGGTGAAACGCAGGTAACTCCGGGTGGC,0.0338,0.702,-0.185,-0.71,0.572,1.32,-0.603,-0.791
TTTATTAGTTGATTAGGGCAACCGAAACAGCGGA,0.918,0.811,0.769,0.442,0.586,0.999,0.89,0.951
ATCACTAGGTAACAAGTTCAGTGAAAGAGAGGAC,1.82,1.45,1.49,1.12,0.815,1.54,0.852,2.7
CCTTGGAGGACAACAGGAGGTCAGAGCTGCCAGA,3.58,3.49,3.03,0.451,2.08,2.88,1.13,1.24
CAAACTAGGTCTCAGAGGTCAAAGTCCGTGCGTA,4.68,5.13,4.6,1.65,6.01,3.63,1.7,4.57
CCTTACGGGTCACTGACAGGTGATAGCATTTGGA,3.85,5.63,4.84,2.09,6.14,3.23,0.557,1.31
GGAACGAGGGCAAGTTGGTAGCAGAGTTTGATGG,1.6,1.27,2.08,2.05,0.826,1.41,0.26,1.91
CCTTACGGGTCACGAGGTTATAGCGCGACGAGCG,3.63,5.98,5.29,1.62,6.87,3.59,1.07,1.9
TCGAGTAGGTTACCAATGGGGCATTCAGCTTTCT,0.636,1.2,0.445,0.401,0.5,0.261,-0.612,-0.59
CAGCCTAGGTCAGGGCCAGGATAGGAGGAACGTT,2.32,3.04,3.91,-0.715,1.53,2.31,0.538,-0.171
